BAZ2B block = BAZ2B (human) inhibition. AlphaScreen BAZ2B-H3K14Ac peptide displacement. Potency, µM (top dose mostly 114 µM), for inactives: at the highest dose activity change, negative = inhibition, actives largely listed as inhibitors. hit rate 4.4% among 360,000. AID 504333; also: % is scaled to controls: 0 for no effect and ±100 for the full control effect; nearly all actives have a fitted effect of over 60% in size
Target sequence (Q9UIF8 whole entry, looked up): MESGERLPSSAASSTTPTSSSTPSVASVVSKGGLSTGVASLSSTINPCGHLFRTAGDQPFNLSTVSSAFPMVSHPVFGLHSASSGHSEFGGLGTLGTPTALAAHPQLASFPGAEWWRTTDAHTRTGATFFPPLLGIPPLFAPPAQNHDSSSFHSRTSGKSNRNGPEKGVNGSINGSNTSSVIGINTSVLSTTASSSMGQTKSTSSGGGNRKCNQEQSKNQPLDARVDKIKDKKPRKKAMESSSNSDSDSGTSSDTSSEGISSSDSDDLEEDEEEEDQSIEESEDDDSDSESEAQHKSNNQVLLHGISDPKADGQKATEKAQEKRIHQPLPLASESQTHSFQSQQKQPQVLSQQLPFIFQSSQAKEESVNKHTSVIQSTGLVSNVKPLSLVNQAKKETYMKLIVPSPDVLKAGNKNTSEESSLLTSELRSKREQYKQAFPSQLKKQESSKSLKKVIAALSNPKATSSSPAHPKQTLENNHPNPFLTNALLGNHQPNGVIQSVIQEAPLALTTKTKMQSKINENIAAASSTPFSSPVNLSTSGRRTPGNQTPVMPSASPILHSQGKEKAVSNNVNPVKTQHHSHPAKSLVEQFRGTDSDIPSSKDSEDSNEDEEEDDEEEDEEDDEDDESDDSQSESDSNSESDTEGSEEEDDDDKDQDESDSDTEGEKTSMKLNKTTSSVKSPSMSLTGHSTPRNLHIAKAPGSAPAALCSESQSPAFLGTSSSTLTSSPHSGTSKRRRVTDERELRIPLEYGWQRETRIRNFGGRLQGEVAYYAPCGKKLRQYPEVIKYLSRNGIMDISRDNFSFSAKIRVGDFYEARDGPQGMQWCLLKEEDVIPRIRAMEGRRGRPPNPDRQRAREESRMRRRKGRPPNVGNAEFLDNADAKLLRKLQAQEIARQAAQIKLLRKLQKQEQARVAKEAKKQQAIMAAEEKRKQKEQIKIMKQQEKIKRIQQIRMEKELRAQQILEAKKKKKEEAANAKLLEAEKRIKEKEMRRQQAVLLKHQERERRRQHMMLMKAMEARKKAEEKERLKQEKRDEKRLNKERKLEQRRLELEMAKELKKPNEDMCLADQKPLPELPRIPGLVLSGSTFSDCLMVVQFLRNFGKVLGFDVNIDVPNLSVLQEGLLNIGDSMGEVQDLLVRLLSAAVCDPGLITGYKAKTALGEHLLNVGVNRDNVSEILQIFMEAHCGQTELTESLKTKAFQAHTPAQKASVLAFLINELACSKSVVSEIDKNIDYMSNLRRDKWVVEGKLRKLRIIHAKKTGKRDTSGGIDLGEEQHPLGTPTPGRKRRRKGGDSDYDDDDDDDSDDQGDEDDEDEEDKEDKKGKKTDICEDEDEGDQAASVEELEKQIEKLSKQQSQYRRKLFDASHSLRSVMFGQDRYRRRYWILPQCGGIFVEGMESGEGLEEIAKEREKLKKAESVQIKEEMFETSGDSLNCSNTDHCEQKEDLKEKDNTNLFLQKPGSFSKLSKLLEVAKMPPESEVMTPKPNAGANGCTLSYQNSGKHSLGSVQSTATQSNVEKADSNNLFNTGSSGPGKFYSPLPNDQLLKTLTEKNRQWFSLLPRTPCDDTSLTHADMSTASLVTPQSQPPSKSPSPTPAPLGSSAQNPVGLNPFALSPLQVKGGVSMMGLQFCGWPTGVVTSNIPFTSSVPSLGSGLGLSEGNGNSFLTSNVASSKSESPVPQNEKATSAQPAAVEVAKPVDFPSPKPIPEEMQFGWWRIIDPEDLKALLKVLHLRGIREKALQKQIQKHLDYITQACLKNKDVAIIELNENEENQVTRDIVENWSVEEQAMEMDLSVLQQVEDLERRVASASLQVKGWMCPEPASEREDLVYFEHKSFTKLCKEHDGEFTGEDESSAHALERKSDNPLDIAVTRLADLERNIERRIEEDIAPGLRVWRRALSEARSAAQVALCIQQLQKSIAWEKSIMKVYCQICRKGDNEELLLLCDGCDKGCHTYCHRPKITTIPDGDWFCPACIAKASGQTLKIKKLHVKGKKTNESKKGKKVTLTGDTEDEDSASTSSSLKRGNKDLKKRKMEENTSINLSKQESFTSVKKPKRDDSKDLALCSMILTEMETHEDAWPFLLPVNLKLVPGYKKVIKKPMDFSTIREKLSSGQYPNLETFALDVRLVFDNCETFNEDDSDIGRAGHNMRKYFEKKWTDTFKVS
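In this displacement format the biotinylated H3(5-23) peptide acetylated at Lys14 serves as ligand at 50 nM, with BAZ2B at 50 nM in PBS pH 7.4 containing 0.01% Tween-20. Donor and acceptor beads are 10 ug/mL final.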
GLS inh = glutaminase GLS (human) inhibition; O94925; GLS enzymatic activity, qHTS titration; Potency, µM (top dose mostly 45.5 µM), for the others: top-dose activity change, negative = inhibition, hits mostly inhibitors; hit rate 0.21% among 410,000; also: % is scaled to controls: 0 for no effect and ±100 for the full control effect
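Two-point fluorescence kinetic (t0, 30 min RT) for hKGA; glutamate detected via glutamate oxidase–HRP–Amplex Red. Substrate: 1 mM L-glutamine solution; buffer 45 mM KH2PO4, pH 8.2.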
JMJD2A Tudor inh = inhibitors of human JMJD2A Tudor domain; AlphaScreen JMJD2A-Tudor / H3K4me3 peptide binding; Potency, µM (highest dose often 114 µM), for inactives: at the top dose activity change, negative = inhibition, actives largely listed as inhibitors; O75164; hit rate 4.4% among 390,000; also: % is scaled to controls: 0 for no effect and ±100 for the full control effect; nearly all actives have a fitted effect of over 50% in size
L3MBTL1 block = blocks human L3MBTL1. hit rate 0.66% among 230,000. AID 485360. AlphaScreen L3MBTL1–H3K9me1 peptide binding. Potency, µM (titrated, usually from 57.1 µM), for inactives: at the highest dose activity, negative = inhibition, actives largely listed as inhibitors. Q9Y468; also: % is scaled to controls: 0 for no effect and ±100 for the full control effect; nearly all actives have a fitted effect of over 60% in size
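L3MBTL1 (50 nM) pre-complexed 30 min with biotinylated H3(1-15)K9me1 peptide (75 nM), then compounds added for 30 min at room temperature; AlphaScreen streptavidin donor/nickel chelate acceptor beads (10 ug/mL final) read after 30 min dark incubation.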
G9a inh = inhibitors of human histone lysine methyltransferase G9a; hit rate 8.8% among 350,000; Potency, µM (top dose mostly 102 µM), inactives show top-dose activity, negative = inhibition, actives largely listed as inhibitors; AID 504332; Q96KQ7; G9a H3K9 monomethylation, AlphaScreen, 2 h; also: % is scaled to controls: 0 for no effect and ±100 for the full control effect; nearly all actives have a fitted effect of over 75% in size
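Methyltransferase reactions run at room temperature for 2 h (20 nM enzyme, 500 nM biotin-H3K9 peptide, 20 uM SAM) after a 15 min compound preincubation; product detected by AlphaScreen beads and anti-H3K9me1 antibody.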
HP1b chromo inh = HP1-beta chromodomain-methylated histone interaction inhibition; AlphaScreen HP1-beta / biotin-H3K9me3 peptide binding; AID 540317; Potency, µM (highest dose often 114 µM), inactives show top-dose activity change, negative = inhibition, usual class: inhibitors; P83916; hit rate 0.56% among 390,000; also: nearly all actives have a fitted effect of over 70% in size
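Compound inhibition of the preformed complex between 50 nM HP1-beta and 50 nM biotinylated H3K9me3 peptide was read by AlphaScreen. Buffer was PBS pH 7.4 with 0.01% Tween-20. Incubations ran 30 min at room temperature, with 10 ug/mL donor/acceptor beads.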
* hit, by the source's call; ? = inconclusive; · = not tested or not shown; [ ] = remark or other dose. Compounds with a hit are over-represented: about 10% of the library has one in this group of screens. Calls follow the shape of the dose curve; as a rule, active = well fitted curve in the direction sought with a large enough effect; inconclusive = small, poorly fitted or top-dose-only effect, or another doubt; inactive = no such curve, though single readings can be large; an effect the other way counts as inactive or inconclusive. Potency is read from the fitted curve at half-maximal effect.

SMILES	BAZ2B block	GLS inh	JMJD2A Tudor inh	L3MBTL1 block	G9a inh	HP1b chromo inh
Cc1ccc(C(=O)CC(SCC(=O)O)c2ccc([N+](=O)[O-])cc2)cc1 (configuration not stated)	?	-2%	?	-9%	25µM*	50µM*
COc1ccc(OC)c(C2NC(=O)c3sc(=S)n(-c4ccccc4)c3N2)c1 (configuration not stated)	?	2%	-31%	?	4µM*	14%
Cc1ccc2nc3c(cc2c1)CN(Cc1ccco1)C(=NCC1CCCO1)S3 (configuration not stated)	-9%	19%	56µM*	5%	?	?
CCC(=O)C1=C(c2cccc([N+](=O)[O-])c2)N(C(=O)CC)n2c(nnc2-c2ccccc2)S1	1%	10%	-6%	·	11%[59 µM]	43%
CCC(C)Nc1nc(-c2c[nH]c3ccccc23)cs1 (configuration not stated)	25µM*	?	35µM*	·	11µM*	?
O=C(c1ccco1)N1CCN(C2CCCC2)CC1	-4%	5%	3.2µM*	5%	?	?
C[C@@]12CCC(=O)C=C1CC[C@H]1[C@H]3CC[C@](O)(C(=O)CO)[C@]3(C)CC(=O)[C@@H]12	·	·	·	·	15%[21.5 µM]	·
COCCNC(=S)N=Nc1c(O)[nH]c2ccc([N+](=O)[O-])cc12	-4%	9%	25µM*	-12%	·	14%
Oc1ccc(/C=N/n2c(-c3ccccc3)n[nH]c2=S)cc1Br	-34%	-8%	8.9µM*	-6%	0.89µM*	9%
Cn1c(=O)c2sccc2n2c(CCC(=O)Nc3ccc(F)cc3)nnc12	2%	2%	-13%	·	-32%[59 µM]	4%
COc1cccc(C(Nc2ccccn2)c2c(NC(=O)c3ccco3)sc(C)c2C)c1 (configuration not stated)	?	8%	?	-3%	-26%[59 µM]	-26%
CCOc1ccc2c(c1)nc(SCC(=O)c1cccs1)n2C	-8%	-7%	40µM*	1%	25µM*	10%
CCn1c(CSc2nc3ccccc3s2)nnc1SCC(N)=O	-2%	-3%	-16%	1%	1%	13%
CCOC(=O)n1c(=O)oc2ccc(Cl)cc21	5%	8%	28µM*	-3%	20µM*	27%
COc1cccc2c1cc1c(=O)n(CC(=O)N3CCN(c4cccc(C(F)(F)F)c4)CC3)nc(C)n12	-3%	-18%	-3%	·	0%[59 µM]	18%
Cc1cc(N=Nc2ccccc2)c(NCC(O)C(O)C(O)CO)cc1C (configuration not stated)	16µM*	28%	45µM*	·	20µM*	?
CC(=O)N1CCCC1c1nc2ccccc2n1Cc1c(F)cccc1Cl (configuration not stated)	?	-14%	-17%	·	-3%[59 µM]	2%
CC(C)c1ccc(C2N=C(N)Nc3nc4ccccc4n32)cc1 (configuration not stated)	-28%	0%	-11%	·	-7%[59 µM]	51%
Cc1nnc2sc(SCC(=O)Nc3ccc(Br)cc3)nn2c1=O	40µM*	-10%	?	·	-6%	44%
CCOc1cc(/C=C2\SC(=S)N(C(C(=O)O)c3ccccc3)C2=O)ccc1O (configuration not stated)	-20%	?	-22%[11.4 µM]	-12%	45µM*	?
CCCN1CCCc2cc(CN(CCCN3CCOCC3)C(=O)Nc3ccc(Cl)c(Cl)c3)ccc21	11µM*	-22%	13µM*	·	11µM*	?
CC(=O)c1ccc(OCCCN2CCCCC2)cc1	50µM*	-5%	2.2µM*	·	3.5µM*	?
Oc1c(Br)cc(Br)cc1/C=N/c1nc2c(s1)CCCC2	·	?	-33%	·	·	-29%
CCOc1ccccc1-c1noc(CCCC(=O)Nc2cccc(C(F)(F)F)c2)n1	13%	-16%	-11%	·	-1%[59 µM]	10%
COc1cccc(CNCc2ccco2)c1O	35%	7%	18µM*	25%	·	?
SMILES	BAZ2B block	GLS inh	JMJD2A Tudor inh	L3MBTL1 block	G9a inh	HP1b chromo inh
O=C1CCCc2cc(S(=O)(=O)NCC3CCC(C(=O)Nc4ccc(Cl)cc4)CC3)ccc2N1 (configuration not stated)	-1%	8%	-7%	·	-16%[59 µM]	23%
N=c1c2c(ncn1Cc1ccco1)Oc1c(ccc3ccccc13)C2c1ccccc1 (configuration not stated)	50µM*	-8%	?	-3%	-1%[2.33 µM]	?
Cc1[nH]n(-c2ccccc2)c(=O)c1C(c1ccccc1[N+](=O)[O-])C(C#N)C#N (configuration not stated)	?	-13%	?	·	28µM*	2%
O=C(Nc1nccs1)c1cc(-c2ccco2)nc2ccccc12	50µM*	-23%	-32%	14µM*	?	-6%
COC(=O)C1=C(C)N(Cc2ccccc2)C(=NCc2ccco2)N[C@H]1c1ccc(Br)cc1	79µM*	·	·	·	0%[12.7 µM]	·
COc1ccccc1C(=O)NC(=S)Nc1ccc(NC(=O)c2ccco2)cc1	0%	-10%	-6%	-2%	?	-3%
O=Cc1ccc(-c2nc3ccccc3s2)o1	-21%	20%	-15%	-2%	-2%	19%
Cn1c(=O)c(=O)n(C)c2cc(N3CCOCC3)c(NS(=O)(=O)c3ccc(Br)cc3)cc21	?	14%	?	·	35µM*	-4%
CC(C)C(=O)Nc1nnc2n1CCS2	2%	-10%	32µM*	·	?	3%[57 µM]
O=C(CSc1nnc(-c2ccccn2)n1Cc1ccco1)Nc1ccc2c(c1)OCO2	?	-7%	?	-2%	0%[12.7 µM]	7%
COc1ccc(N2CCN(C(CNC(=O)C(=O)NCCCN(C)C)c3cccnc3)CC2)cc1 (configuration not stated)	2%	62%	-1%	·	1%[59 µM]	58%
COCCCn1c(SCC(=O)NCc2ccco2)nc2sc3c(c2c1=O)CCC3	-2%	-5%	-35%	-5%	50µM*	15%
CC1=NN(c2ccccc2)C(=O)/C1=C/c1cccs1	16µM*	-1%	40µM*	?	32µM*	?
Cc1ccc(NC(=O)/C=C\C(=O)N(c2ccc(C(C)C)cc2)C(C(=O)NCc2ccco2)c2ccc(F)cc2)cc1 (configuration not stated)	-15%	-5%	-31%	·	-39%[59 µM]	-9%
CC(=O)Nc1cc2c(cc1Br)OCCO2	5%	9%	-12%	7%	-5%[12.7 µM]	8%
CC1CCCN(Cc2c(O)ccc3c(=O)c(-c4ccccc4Cl)c(C(F)(F)F)oc23)C1 (configuration not stated)	7%	3%	-19%	·	13%[59 µM]	22%
COc1ccc(OC)c(CN2CCN(C(=O)CN3C(=O)NC4(CCCC4)C3=O)CC2)c1	-6%	19%	-3%	-3%	-5%	22%
CCOc1cc(/C=C(\C#N)C(=O)Nc2cccc(C(=O)O)c2)ccc1OCc1ccc(Br)cc1	56µM*	-11%	?	·	45µM*	?
